Bioassay records: PubChem, several laboratories
PHOSPHO1 block: blocks human PHOSPHO1 phosphatase activity | Q8TCT1 | recombinant PHOSPHO1, absorbance phosphatase assay | inhibition, % at 13.3 µM | 290,000 tested, 1.1% active | AID 1565; in the data active = inhibition above about 60%
Target sequence (Q8TCT1 whole entry, looked up): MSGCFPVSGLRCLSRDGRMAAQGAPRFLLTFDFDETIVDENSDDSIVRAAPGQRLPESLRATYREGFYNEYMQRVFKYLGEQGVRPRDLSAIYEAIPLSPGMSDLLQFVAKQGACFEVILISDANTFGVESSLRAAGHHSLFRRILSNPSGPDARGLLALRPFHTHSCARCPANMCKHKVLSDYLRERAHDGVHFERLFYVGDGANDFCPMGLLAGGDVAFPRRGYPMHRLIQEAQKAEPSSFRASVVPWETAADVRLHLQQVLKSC
M18AAP inhibitor: blocks P. falciparum M18 aspartyl aminopeptidase; inhibition, % at 7.35 µM; AID 1822; 290,000 tested, 1.2% active; recombinant PfM18AAP, H-Glu-NHMec fluorogenic cleavage;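 active = inhibition above the campaign mean inhibition over all tested compounds plus 3 SD, cut at about 28% in these data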;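 note: 0% = plate median of test compound wells and 100% = 2 mM ZnCl2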
ALR inh: inhibitors of human sulfhydryl oxidase ALR | AID 485317 | inhibition, % (concentration not given with the values) | 290,000 tested, 3.8% active | P55789 | purified ALR, DTT oxidation, H2O2 HRP-luminol luminescence;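 active = mean replicate inhibition above about 79%, with every replicate also reaching it, limit read from the data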
Target sequence (P55789 whole entry, looked up): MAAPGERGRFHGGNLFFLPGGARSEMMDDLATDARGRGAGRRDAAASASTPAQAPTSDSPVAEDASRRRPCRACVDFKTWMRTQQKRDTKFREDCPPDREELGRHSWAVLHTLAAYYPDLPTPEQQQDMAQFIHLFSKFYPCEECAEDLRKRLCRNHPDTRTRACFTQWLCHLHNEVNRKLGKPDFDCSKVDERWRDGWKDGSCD
PfGluPho inh: PfG6PD (Plasmodium falciparum) enzyme inhibition; PfGluPho enzyme, NADPH resazurin-diaphorase fluorescence; inhibition, % at 20 µM; 350,000 tested, 0.78% active; AID 504690;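 active = inhibition reaching at least a set limit at 20 µM in the primary screen, cut at about 59% in these data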;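 note: 0% = DMSO wells with substrate and 100% = DMSO wells lacking glucose-6-phosphate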
Cardio protect: myocardial damage modulation in H9c2 cells; H9c2 cardiomyocytes, H2O2 injury protection, ATPLite, 2 h; protection from H2O2 cell death, % at 20 µM; 360,000 tested, 0.63% active; AID 588492;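 active = compounds giving at least 50% protection of heart cells from peroxide-induced death in the single-dose screen, raw or plate-pattern-corrected value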;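 note: 0% = DMSO wells with peroxide and 100% = DMSO wells without peroxide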
PfG6PD confirm: confirmation of Plasmodium falciparum G6PD inhibitors | inhibition, % at 20 µM | 2,400 tested, 34% active | shares compounds with PfGluPho inh | recombinant PfGluPho, NADPH-diaphorase-resazurin fluorescence;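 active = inhibition of at least 50% at 20 µM in any single replicate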;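 note: 0% = DMSO with substrate and 100% = DMSO lacking glucose-6-phosphate substrate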
Diaph ctr 10uM: inhibits diaphorase or oxidizes, flagging false PfG6PD hits. inhibition, % at 20 µM. shares compounds with PfGluPho inh. diaphorase-coupled resazurin reduction, fluorescence, NADPH 10 uM. 820 tested, 39% active;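 active = average inhibition reaching 50% or more with the compound at 20 µM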;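 note: resorufin red fluorescence formed as diaphorase reduces resazurin using NADPH; 0% = DMSO with enzyme and 100% = DMSO without enzyme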
Diaph ctr 30uM: diaphorase inhibition or oxidation at 30 uM NADPH | 820 tested, 29% active | inhibition, % at 20 µM | shares compounds with PfGluPho inh | Diaphorase/resazurin coupled assay, resorufin fluorescence;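 active = inhibition averaging 50% or more, tested at 20 µM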;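 note: 0% = DMSO with enzyme and 100% = DMSO wells lacking diaphorase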
* = called active by the depositor; . = no result given. Hits are enriched below; roughly 5.6% of the tested compounds scored in any of these assays.

SMILES | PHOSPHO1 block | M18AAP inhibitor | ALR inh | PfGluPho inh | Cardio protect | PfG6PD confirm | others
Cc1cc(C)c(C#N)c(=N)o1 | 35.0 | 19.3 | -5.5 | 66.5* | 4.1 | 46.9
O=S(=O)(c1ccccc1)N1CCN=C1SCc1ccccc1 | 11.2 | 6.0 | -11.0 | 79.1* | 4.2 | 35.6
CCc1ccc(S(=O)(=O)/N=C2\C=C(Nc3ccc(C(=O)O)cc3)C(=O)c3ccccc32)cc1 | 36.2 | 8.1 | . | 64.8* | -16.5 | 30.7
CCc1noc(C)c1C(=O)Nc1ccc(Cl)c(S(=O)(=O)N2CCCCC2)c1 | . | . | -9.0 | 16.9 | -4.9 | .
CCOC(=O)C1=C(C)OC(=Cc2ccccc2)C1=O | . | . | . | 3.3 | -4.0 | .
Cc1ccc(S(=O)(=O)/N=C2\C=C(Nc3cccc(C(=O)O)c3)C(=O)c3ccccc32)c(C)c1 | 32.0 | 15.6 | 16.8 | 70.2* | -12.7 | 38.7
Cc1cc(C)c2sc(NC(=O)C3=COCCO3)nc2c1 | 38.3 | 10.7 | -0.8 | 75.5* | -8.0 | 47.4* | Diaph ctr 10uM=30.2;Diaph ctr 30uM=20.7
CCCCCCNC(=O)O[C@H]1Cn2c(=O)n(CCCCCC)c(=O)n2[C@@H]2CN(S(=O)(=O)c3ccc(C)cc3)C[C@]12O | . | . | . | 70.6* | -19.5 | -14.5
Oc1cc2c(cc1O)C1c3ccc(O)c(O)c3OCC1(O)C2 (stereo not given) | 43.7 | 79.5* | 99.6* | 113.1* | 2.3 | 105.9* | Diaph ctr 10uM=74.1*;Diaph ctr 30uM=46.9
Cc1ccc(S(=O)(=O)NCCNC(=O)c2ccc(C)nc2)cc1 | 44.9 | 4.6 | -0.5 | -16.6 | 5.9 | .
Cc1cc(C)c2c(n1)sc1c(N3CCCCC3)ncnc12 | 46.0 | -3.2 | -2.4 | 70.3* | 0.1 | -0.5
COC1=C(Br)C(=O)c2ncccc2C1=O | . | . | . | 111.8* | -13.7 | 91.2* | Diaph ctr 10uM=72.5*;Diaph ctr 30uM=75.1*
CC(C)(C)OC(=O)C[C@@H]1C/C=C\C[C@H](CC(=O)N[C@H](CO)Cc2ccccc2)C(=O)N[C@@H](Cc2c[nH]c3ccccc23)COC1=O | . | . | -3.5 | -5.7 | 9.3 | .
CC(=O)c1cccc(OCC(=O)c2cc(C)n(-c3cc(C)on3)c2C)c1 | 41.2 | -20.1 | -5.2 | 116.6* | -34.1 | 61.6* | Diaph ctr 10uM=61.8*;Diaph ctr 30uM=54.7*
CCOC(=O)N1CCN(S(=O)(=O)c2ccc(C(=O)Nc3nnc(CC)o3)cc2)CC1 | -20.2 | 2.4 | -2.2 | -16.3 | 4.0 | .
Brc1cc2c(cc1Br)OCCOCCOCCO2 | 32.2 | 2.4 | -4.2 | -9.8 | 2.5 | .
Oc1c(CN2CCOCC2)cc(CN2CCOCC2)c(O)c1O | . | . | . | 82.0* | 15.0 | 64.0* | Diaph ctr 10uM=51.8*;Diaph ctr 30uM=54.6*
COc1cc2c(cc1OC)C(Cc1ccccc1[N+](=O)[O-])=NCC2 | . | . | . | 44.5 | -6.3 | -24.6
CC(NC(=O)COc1cccnc1[N+](=O)[O-])c1ccc(Cl)cc1 (stereo not given) | 32.3 | 11.1 | -6.4 | -6.3 | 5.0 | .
CC(Cl)=CCn1c(NCCc2ccccc2)nc2c1c(=O)n(C)c(=O)n2C | . | . | . | . | -30.3 | .
COc1ccc([N+](=O)[O-])cc1NC(=O)CSCc1cc(C)cc(C)c1 | -11.7 | 3.0 | -2.6 | 59.3* | -5.2 | 15.6
C=CCNc1ncnc2c1ncn2[C@H]1CN(Cc2ccco2)C[C@@H](CO)O1 | . | . | . | . | -1.1 | .
CCOC(=O)c1sc2nc(N3CCOCC3)c3c(c2c1N)CCC3 | -10.5 | 10.3 | -0.3 | 8.6 | 24.7 | .
COCCNC(=O)CSc1nc(N)c(NC(=O)c2ccccc2F)c(=O)[nH]1 | -7.8 | -2.9 | 6.0 | -1.1 | 7.3 | .
Oc1ccc(NCc2cccc(OCc3ccccc3)c2)cc1 | 36.8 | 22.6 | -2.3 | 59.3* | -2.2 | 3.6
SMILES | PHOSPHO1 block | M18AAP inhibitor | ALR inh | PfGluPho inh | Cardio protect | PfG6PD confirm | others
O=C(Cn1sc2ccccc2c1=O)Nc1ccc(F)cc1 | . | . | . | 125.0* | -31.9 | 106.4* | Diaph ctr 10uM=-13.3;Diaph ctr 30uM=15.3
CCC(C)NC(=O)c1cc(-c2ccc3c(c2)OCO3)on1 (stereo not given) | 18.5 | -7.3 | 0.4 | 9.1 | -8.3 | .
COC1CC(C)C(OC)c2cc(O)cc(c2O)NC(=O)C(C)=CC=CC(C)C(OC(N)=O)C(C)=CC(C)C1OC (stereo not given) | . | . | . | 104.9* | -17.1 | 105.7* | Diaph ctr 10uM=81.7*;Diaph ctr 30uM=81.9*
CCN1C(=S)N[C@@H](CCc2ccccc2)C(C(=O)OC)=C1C | -1.7 | -3.1 | -2.9 | 10.5 | -0.1 | .
COc1ccc(N=Cc2sc(O)c3ccccc23)cc1 | 1.8 | 8.2 | 35.4 | 69.0* | 50.6* | -8.6
O=C(NCCc1nnc2ccc(NCCCN3CCOCC3)nn12)c1ccccc1F | 45.3 | 14.4 | -2.6 | 3.5 | 0.3 | .
Cc1cc(C(=O)O)ccc1-n1c(C)cc(/C=C(/C#N)C(=O)Nc2ccccc2)c1C | 19.5 | 0.7 | 27.1 | 8.5 | -1.7 | .
